PrPC TRFRET: inhibitors of human cell surface prion protein PrPC, primary screen, cell-based, TR-FRET | Major prion protein (Homo sapiens), P04156 | TR-FRET read-out | inhibition, % at 13.8 µM | hit rate 0.43% among 370,000; in the data active = inhibition above about 24%; note: 0% = median of the test wells and 100% = reference compound wells
PrP UTR inh: inhibition of PrP 5' UTR reporter expression; cell-based PrP 5' UTR mRNA reporter, plate reader; AID 488862, 2010; inhibition, % (no concentration beside the values); hit rate 0.35% among 340,000; in the data active = inhibition above about 52%; note: 0 = median of the neutral control wells
PriA SSB inh: inhibitors of Klebsiella pneumoniae PriA binding to SSB C-terminal tail, primary screen, biochemical, AlphaScreen; PriA–SSB C-terminal tail interaction (Klebsiella pneumoniae); AlphaScreen SSBct-PriA binding, biotinylated peptide; inhibition, % at 33 µM; hit rate 0.6% among 430,000; AID 1272365, 2023; in the data active = inhibition mostly above about 37%, no sharp cut-off; inactive = mostly below about 20%;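 note: plate controls were negative control peptide for no effect and reference peptide for full effect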
3CLpro inhibitor: SARS-CoV 3CLpro protease inhibitors, primary screen, biochemical, quenched FRET. recombinant SARS-CoV 3CLpro, quenched FRET peptide cleavage. hit rate 0.14% among 290,000. Replicase polyprotein 1ab (Severe acute respiratory syndrome coronavirus), P0C6X7. inhibition, % at 6 µM. AID 1706, 2009; in the data active = inhibition above about 12%
BJeLR lethal: MLPCN primary cell-based screen for lethality selective to Ras in HRASV12 cells | BJeLR (HRASV12) viability, CellTiter-Glo ATP luminescence, 48 h | inhibition, % (no concentration beside the values) | hit rate 0.17% among 300,000; in the data active = inhibition above about 50%
An asterisk follows results filed as active; i = inactive; x = no result given; ! = a repeat was not active. A selection: hits, their analogues and other compounds. The true share with any hit is near 1.2%.

SMILES | PrPC TRFRET | PrP UTR inh | PriA SSB inh | 3CLpro inhibitor | BJeLR lethal
CC1CCN(c2nc3c(c(=O)n(C)c(=O)n3C)n2C[C@H](O)COc2ccc(Cl)cc2Cl)CC1 | x | x | -14 | x | x
CN1C(=O)C(C)(C)COc2ccc(NS(=O)(=O)Cc3cccc(Cl)c3)cc21 | x | x | 5 | x | x
N#Cc1nc(COc2ccc(F)cc2)oc1N1CCCCCC1 | x | x | 111* | x | x
COP(=O)(OC)c1nc(-c2ccc(C)cc2)oc1N1CCCCC1 | -3 | 3 | 51* | -1 | -5
COc1cccc(OC)c1C(=O)Nc1ccc(N2CCCCC2=O)c(C)c1 | x | x | -12 | x | x
CCCN1CCCc2cc(CCNC(=O)COc3ccccc3F)ccc21 | x | x | 83* | x | x
c1ccc(Nc2cccc(Nc3ccccc3)n2)cc1 | -3 | -32 | 72* | 4 | -4
O=C(NCc1cncc(-c2ccsc2)c1)c1ccco1 | x | x | -2 | x | x
CC(=O)c1ccc(NC(=O)Cn2c(=O)c3c(N4CCN(C(C)=O)CC4)ccnc3n(C)c2=O)cc1 | x | x | 5 | x | x
O=C(Nc1ccccc1-c1nc2ccccc2s1)c1ccc(Cl)cc1Cl | x | x | 1 | x | x
NC(=O)Nc1ccc(C(=O)OCC(=O)N(Cc2ccccc2)C2CCS(=O)(=O)C2)cc1 (stereo not given) | -3 | -34 | -13 | -1 | -3
CCCN1CCCc2cc(CCNS(=O)(=O)c3cccc(Cl)c3)ccc21 | x | x | 64* | x | x
CC1CCN(C(=O)N2CCN(S(=O)(=O)N(C)C)CC2)CC1 | x | x | -6 | x | x
O=C(CN1CC(=O)Oc2ccccc21)Nc1nc(-c2ccccn2)cs1 | x | x | 100* | x | x
COc1nn(C)cc1C(=O)NCC1CCN(c2ccncc2)CC1 | x | x | -5 | x | x
O=C(Cn1cc(-c2ccc(F)cc2)cn1)N1CCC(S(=O)(=O)c2ccc(F)cc2)CC1 | x | x | 3 | x | x
CCOC(=O)c1ccccc1NC(=O)Cn1cnc2c(-c3ccccc3)csc2c1=O | x | x | 1 | x | x
CSCC[C@](C)(O)CNS(=O)(=O)c1ccc(OC(F)(F)F)cc1 | x | x | -17 | x | x
COc1ccc(OC)c2c1sc(=NC(=O)/C=C/c1ccccc1Cl)n2C | x | x | 8 | x | x
CN1C(=O)Cc2cc(NC(=O)CC(C)(C)C)ccc21 | x | x | -1 | x | x
Cc1cc2ncc(NC(=O)C3(c4ccc(Cl)cc4)CCCC3)cn2n1 | x | x | -21 | x | x
CCCN1CCCc2cc(CCNS(=O)(=O)c3ccc(F)c(C)c3)ccc21 | x | x | 59* | x | x
ClC1=C(Cl)C(Cl)=C(Cl)C1=C/C=C/c1ccccc1 | -9 | -21 | 2 | -1 | 89*
O=C(Nc1c(C(=O)Nc2ccc(F)cc2)oc2cccnc12)c1cccs1 | x | x | 1 | x | x
CC(C)N(C(=O)Nc1ccc2nccnc2c1)C(C)C | 1 | -22 | 79* | -10 | -1
SMILES | PrPC TRFRET | PrP UTR inh | PriA SSB inh | 3CLpro inhibitor | BJeLR lethal
O=C(/C=C/c1ccc(F)cc1)NC(=S)NNC(=O)c1cnccn1 | 1 | 18 | 40* | 1 | 8
O=[N+]([O-])c1cc(C(F)(F)F)ccc1NC1CCN(Cc2ccccc2)C1 (stereo not given) | -4 | 2 | 43* | -3 | -1
c1ccc(-c2ccc(-c3ccccn3)nn2)nc1 | -2 | x | 106* | -4 | 8
COc1ccc(C(c2c(O)ccc3ccccc23)N2CCOCC2)c(OC)c1 (stereo not given) | 61* | -54 | 8 | 7 | -2
O=C(NC(=S)NNC(=O)c1ccccc1O)c1cccs1 | -2 | 9 | 45* | 1 | 4
Cc1ccc(NC(=S)NC(NC(=O)c2ccccc2C)C(Cl)(Cl)Cl)c(C)c1 (stereo not given) | 19 | 2 | 8 | 13* | -6
COc1ccc(/C=C2/SC(=S)N(CCC(=O)O)C2=O)cc1 | -8 | 63* | -6 | 2 | 24
COc1ccccc1C1=NN(C(=S)Nc2ccccc2)C(c2ccco2)C1 (stereo not given) | -3 | -48 | 39*! | 3 | -4
CC12CC[C@H]3[C@@H](CCC4(O)C[C@H](O)CCC34/C=N/NC(=O)c3ccccc3Cl)C1(O)CCC2C1=CC(=O)OC1 (stereo not given in full) | -3 | -31 | i | 3 | 4
O=C(NC(=S)NCc1ccco1)c1ccc(Br)o1 | x | x | 45* | x | x
CC1CN(c2oc(Cc3cccc4ccccc34)nc2C#N)CC(C)O1 (stereo not given) | -3 | -16 | 52* | -2 | 2
COc1ccc(N2CC(C(=O)Nc3nnc(-c4ccnn4C)o3)CC2=O)cc1 (stereo not given) | x | x | 71* | x | x
COc1ccc(Br)cc1C(C)=NNC1=NCCN1 | x | x | -5 | x | x
O=C(CCn1cnc(-c2ccccc2)c1-c1ccccc1)N/N=C\c1ccco1 | x | x | 48* | x | x
c1ccc(CSc2n[nH]c(-c3ccccn3)n2)cc1 | x | x | 59* | x | x
Cc1cc2cc(CNC(=O)Nc3c[nH]c4ccccc34)ccc2[nH]1 | x | x | 33* | x | x
COc1cc(C2CC(=O)Oc3cc4c(cc32)OCO4)cc(OC)c1OC (stereo not given) | -5 | -13 | -4 | x | x
O=C(CSc1ccc(-c2ccccn2)nn1)NC1CCCCC1 | -3 | -25 | 72*! | 0 | 3
Sc1n[nH]c(-c2ccccn2)n1 | x | x | 113* | x | x
O=C(NCC#CCOc1cccc(C(F)(F)F)c1)c1ccco1 | x | x | -17 | x | x
O=C(C1=C[C@H](c2ccc(Br)cc2)C[C@H](OCCCCO)O1)N1CCN(Cc2ccccc2)CC1 | -1 | -21 | 42* | 2 | -2
COc1cc(NC2c3ccccc3C(=O)N2Cc2ccccc2Cl)cc(OC)c1 (stereo not given) | 10 | -6 | -5 | -1 | -1
CN(C)c1ccc(NC2=C(Cl)C(=O)c3ccccc3C2=O)cc1 | -34 | -16 | 64* | 1 | x
Cc1ccnc2nc(C(=O)Nc3nc(-c4ccccn4)cs3)nn12 | -2 | 0 | 72* | -2 | 0
CC(=O)Nc1ccc(S(=O)(=O)NCc2ccc3[nH]c(C)cc3c2)cc1 | 5 | -6 | 38 | -1 | -4
Oc1ccccc1NCC(O)Cn1ccc2ccccc21 (stereo not given) | -5 | -19 | 59* | -5 | -4
COc1ccc(S(=O)(=O)N=C2C=C(Nc3ccc(O)cc3)C(=O)c3ccccc32)cc1 | x | x | 40* | x | x
OC(COc1ccc(C23CC4CC(CC(C4)C2)C3)cc1)C[N+]1(Cc2ccccc2)CCOCC1 (stereo not given) | x | x | 45* | x | x

Screening results (PubChem BioAssay)
